Source: PubChem BioAssay AID504773 (Broad Institute, 2011)
Results with a measured potency or affinity are listed apart. Active and inactive are the calls of the source.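 How the source made its calls: active means polarization signal falls with dose and the fitted half-maximal concentration is at or below ten times the sample's top valid dose; inconclusive means flat curve at 30 to 70% inhibition, or poor fit; inactive means signal rises, flat within 30%, or potency beyond limit.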

What follows are compounds tested against Golgi-associated PDZ and coiled-coil motif-containing protein (Homo sapiens) (UniProt Q9HD26) (assay: potency against CAL PDZ-peptide interaction – biochemical, fluorescence polarization, Cerulean-tagged CAL PDZ, cherry-picks, dose response (AID 504773)). Conditions: CAL PDZ-peptide binding, 1 h; series mostly up to 50 µM.

outcome, inactive:
O=C(COC(=O)c1cccnc1Cl)Nc1ccc2c(c1)OCO2
Cc1ccc2nc(NCc3ccc(F)cc3)c3nncn3c2c1
Cc1cc(NC(=O)Cc2ccc(Br)cc2)no1
COc1cc(Cl)c(CN2CCCC(CO)(Cc3cccc(Cl)c3)C2)cc1OC (configuration not stated)
Cc1cc(SCC(=O)OCC(=O)c2c(N)n(C)c(=O)n(C)c2=O)c(C)cc1Br
CN(C)/N=C1\CCS(=O)(=O)c2sccc21
C(=N\N1CCOCC1)/c1nc(-c2ccccc2)n2ccccc12
CCCn1nnnc1NCc1cc(Br)ccc1OC
O=C(COC(=O)c1ccc(Cl)nc1)Nc1ccc(N2CCCCC2)cc1
CSc1ccccc1NC(=O)c1ccccc1
CCN(CC)CCn1c(SCC(=O)NCc2ccccc2)nc2c(sc3ccccc32)c1=O
COc1ccc(CCn2c(=S)[nH]c3ccc(N4CCOCC4)cc3c2=O)cc1OC
CC(=O)c1ccc(S(=O)(=O)N2CCN(c3ccccc3F)CC2)cc1
CC(C)Oc1ccc(C(=O)Nc2ccc(S(=O)(=O)N3CCN(C)CC3)cc2)cc1
Cc1cccc(C)c1NC(=S)NC(=O)c1ccc(Br)o1
Cn1c(CNC(=O)OC(C)(C)C)n[nH]c1=S
O=C(c1cc2cc([N+](=O)[O-])ccc2oc1=O)N1CCN(C2CCCCC2)CC1
COc1ccc(CC(=O)NNC(=O)CCc2ccccc2)cc1OC
CC12CCC(C(=O)N(CCCN3CCN(Cc4ccccc4)CC3)C1=O)C2(C)C (configuration not stated)
CN1CCN(c2ccccc2NC(=O)c2ccc(N3CCCC3)c([N+](=O)[O-])c2)CC1
Cc1ccc(SCC(=O)NCc2ccc(F)cc2)cc1
COc1cccc(NC(=O)N2CCCCCC2)c1
Fc1ccc(-n2c(-c3ccc4ccccc4n3)n[nH]c2=S)cc1Cl
COc1cccc(N2CCN(C(=O)c3ccc(-c4ccccc4)cc3)CC2)c1
CCOC(=O)N1CCN(Cc2nc3c(c(=O)n(C)c(=O)n3C)n2Cc2cccc(C)c2)CC1
CC(=O)Nc1sc2c(c1C(c1ccccn1)N1CCN(C)CC1)CCCC2 (configuration not stated)
Cc1cc(C)nc(CCNC(=O)c2cc(COc3c(C)cccc3C)on2)n1
CN(C)CCNC(=O)COc1cccc2c1OC(C)(C)C2
Cc1c(Cl)c(C(F)(F)F)nn1CC(=O)NCc1ccco1
CC(c1ccccc1)N1CCN(C(=O)CCl)CC1 (configuration not stated)
COc1ccc(CN2CCCC(N3CCN(c4cccc(Cl)c4)CC3)C2)cc1OC (configuration not stated)
Cc1cccc(NS(=O)(=O)Cc2ccccc2)c1C
COC(=O)CN1C(=O)C(O)=C(C(C)=O)C1c1ccc([N+](=O)[O-])cc1 (configuration not stated)
O=C(COC(=O)CNC(=O)c1cccc([N+](=O)[O-])c1)NCc1ccco1
CCOC(=O)Cn1ncn(-c2ccc(OC(F)(F)F)cc2)c1=O
CCOCCCNC(=O)c1ccc2c(=O)n(Cc3ccc4c(c3)OCO4)c(=S)[nH]c2c1
CNC(=O)c1nnn(Cc2ccccc2)c1NC(C)=O
